Data as given in ChEMBL document CHEMBL1961873, “Compounds: GSK PKIS; Assays: Nanosyn kinase panel” (2012).

Columns and labels:
[1] = target: Serine/threonine-protein kinase PAK 6 (Homo sapiens) (UniProt Q9NQU5); conditions: at 1 µM;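 note: values are mean percent inhibition of PAK6 kinase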
[2] = tested on: Tyrosine-protein kinase ABL1 (Homo sapiens), P00519 [E255K]; conditions: at 0.1 µM
[3] = tested on: Tyrosine-protein kinase ABL1 (Homo sapiens), P00519 [E255K]; conditions: at 1 µM
[4] = tested on: Tyrosine-protein kinase ABL1 (Homo sapiens), P00519 [H396P]; conditions: at 0.1 µM
[5] = tested on: Tyrosine-protein kinase ABL1 (Homo sapiens), P00519 [H396P]; conditions: at 1 µM
[6] = tested on: Tyrosine-protein kinase ABL1 (Homo sapiens), P00519 [M351T]; conditions: at 0.1 µM
[7] = tested on: Tyrosine-protein kinase ABL1 (Homo sapiens), P00519 [M351T]; conditions: at 1 µM
[8] = tested on: Tyrosine-protein kinase ABL1 (Homo sapiens), P00519 [Q252H]; conditions: at 0.1 µM
[9] = tested on: Tyrosine-protein kinase ABL1 (Homo sapiens), P00519 [Q252H]; conditions: at 1 µM
[10] = tested on: Tyrosine-protein kinase ABL1 (Homo sapiens), P00519 [T315I]; conditions: at 0.1 µM
[11] = tested on: Tyrosine-protein kinase ABL1 (Homo sapiens), P00519 [T315I]; conditions: at 1 µM
[12] = tested on: Tyrosine-protein kinase ABL1 (Homo sapiens), P00519 [Y253F]; conditions: at 0.1 µM
[13] = tested on: Tyrosine-protein kinase ABL1 (Homo sapiens), P00519 [Y253F]; conditions: at 1 µM
[14] = target: Tyrosine-protein kinase ABL1 (Homo sapiens) (UniProt P00519); conditions: at 0.1 µM
[15] = target: Tyrosine-protein kinase ABL1 (Homo sapiens) (UniProt P00519); conditions: at 1 µM
[16] = target: ALK tyrosine kinase receptor (Homo sapiens) (UniProt Q9UM73); conditions: at 0.1 µM
[17] = target: ALK tyrosine kinase receptor (Homo sapiens) (UniProt Q9UM73); conditions: at 1 µM
[18] = target: Tyrosine-protein kinase ABL2 (Homo sapiens) (UniProt P42684); conditions: at 0.1 µM
[19] = target: Tyrosine-protein kinase ABL2 (Homo sapiens) (UniProt P42684); conditions: at 1 µM
[20] = target: Tyrosine-protein kinase receptor UFO (Homo sapiens) (UniProt P30530); conditions: at 0.1 µM;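 note: values are mean percent inhibition of AXL from the GSK PKIS screen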
Chain of Tyrosine-protein kinase receptor UFO (Homo sapiens) (P30530 whole entry): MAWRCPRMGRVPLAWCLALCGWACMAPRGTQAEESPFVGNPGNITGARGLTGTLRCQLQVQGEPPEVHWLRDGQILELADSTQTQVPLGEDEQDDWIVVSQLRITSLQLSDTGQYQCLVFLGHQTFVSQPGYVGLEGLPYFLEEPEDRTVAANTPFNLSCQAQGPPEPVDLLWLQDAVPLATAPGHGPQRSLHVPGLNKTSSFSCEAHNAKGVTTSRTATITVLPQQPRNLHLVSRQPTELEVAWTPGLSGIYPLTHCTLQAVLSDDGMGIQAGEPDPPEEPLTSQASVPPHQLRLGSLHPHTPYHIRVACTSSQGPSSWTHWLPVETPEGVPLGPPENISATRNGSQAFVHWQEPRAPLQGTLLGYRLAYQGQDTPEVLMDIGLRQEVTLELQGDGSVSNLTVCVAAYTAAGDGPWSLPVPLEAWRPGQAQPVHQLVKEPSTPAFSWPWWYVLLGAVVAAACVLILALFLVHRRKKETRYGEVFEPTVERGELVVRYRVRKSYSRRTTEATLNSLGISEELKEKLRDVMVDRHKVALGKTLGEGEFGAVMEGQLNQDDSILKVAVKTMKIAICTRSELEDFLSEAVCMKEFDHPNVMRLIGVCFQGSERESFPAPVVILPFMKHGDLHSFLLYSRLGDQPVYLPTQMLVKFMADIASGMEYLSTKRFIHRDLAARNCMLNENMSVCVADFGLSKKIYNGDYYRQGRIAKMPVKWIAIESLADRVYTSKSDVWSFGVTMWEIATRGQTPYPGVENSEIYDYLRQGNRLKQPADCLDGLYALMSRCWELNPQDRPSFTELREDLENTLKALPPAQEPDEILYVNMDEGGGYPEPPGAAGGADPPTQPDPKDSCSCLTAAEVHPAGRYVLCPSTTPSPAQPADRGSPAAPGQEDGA

Chain of ALK tyrosine kinase receptor (Homo sapiens) (Q9UM73 19-1620 limits assumed): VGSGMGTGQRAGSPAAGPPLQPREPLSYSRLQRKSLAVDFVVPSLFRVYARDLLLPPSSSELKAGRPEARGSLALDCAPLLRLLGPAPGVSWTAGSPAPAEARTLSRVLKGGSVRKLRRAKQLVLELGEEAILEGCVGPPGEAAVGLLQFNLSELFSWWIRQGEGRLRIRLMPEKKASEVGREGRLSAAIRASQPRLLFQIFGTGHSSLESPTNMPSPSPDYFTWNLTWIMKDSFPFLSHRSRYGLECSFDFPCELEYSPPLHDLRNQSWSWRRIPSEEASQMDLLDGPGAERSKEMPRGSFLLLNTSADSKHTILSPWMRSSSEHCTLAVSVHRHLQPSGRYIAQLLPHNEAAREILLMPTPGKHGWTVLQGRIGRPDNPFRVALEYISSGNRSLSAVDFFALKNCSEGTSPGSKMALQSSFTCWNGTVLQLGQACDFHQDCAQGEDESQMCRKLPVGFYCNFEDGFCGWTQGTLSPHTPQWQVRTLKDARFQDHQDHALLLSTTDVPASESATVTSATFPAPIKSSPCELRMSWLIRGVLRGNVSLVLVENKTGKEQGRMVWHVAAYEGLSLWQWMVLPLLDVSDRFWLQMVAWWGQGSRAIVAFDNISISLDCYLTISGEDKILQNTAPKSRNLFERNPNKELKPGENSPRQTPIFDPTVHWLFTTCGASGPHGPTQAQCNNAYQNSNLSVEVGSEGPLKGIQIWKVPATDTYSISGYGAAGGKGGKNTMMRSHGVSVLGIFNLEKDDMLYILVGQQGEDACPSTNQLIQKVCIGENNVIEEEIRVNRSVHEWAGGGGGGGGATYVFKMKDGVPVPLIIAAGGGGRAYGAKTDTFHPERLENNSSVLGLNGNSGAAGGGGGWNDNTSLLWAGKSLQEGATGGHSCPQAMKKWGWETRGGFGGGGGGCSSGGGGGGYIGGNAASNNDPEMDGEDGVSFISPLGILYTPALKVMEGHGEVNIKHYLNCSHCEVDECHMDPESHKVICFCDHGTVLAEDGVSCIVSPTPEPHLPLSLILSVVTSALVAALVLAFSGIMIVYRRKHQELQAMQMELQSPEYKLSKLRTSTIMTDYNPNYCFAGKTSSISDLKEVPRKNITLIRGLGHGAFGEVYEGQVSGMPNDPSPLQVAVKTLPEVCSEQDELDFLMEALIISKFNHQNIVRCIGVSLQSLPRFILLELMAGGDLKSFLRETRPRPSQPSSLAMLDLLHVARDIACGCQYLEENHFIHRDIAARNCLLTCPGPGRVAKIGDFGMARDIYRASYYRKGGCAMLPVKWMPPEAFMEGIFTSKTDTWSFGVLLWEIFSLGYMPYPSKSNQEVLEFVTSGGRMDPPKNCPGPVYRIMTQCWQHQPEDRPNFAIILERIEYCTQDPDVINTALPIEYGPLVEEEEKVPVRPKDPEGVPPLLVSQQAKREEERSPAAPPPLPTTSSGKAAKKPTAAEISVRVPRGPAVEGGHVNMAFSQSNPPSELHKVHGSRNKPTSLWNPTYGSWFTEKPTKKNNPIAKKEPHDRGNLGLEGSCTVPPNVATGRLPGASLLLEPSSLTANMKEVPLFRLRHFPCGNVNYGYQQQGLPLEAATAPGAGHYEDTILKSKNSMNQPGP
Chain of Serine/threonine-protein kinase PAK 6 (Homo sapiens) (Q9NQU5 whole entry, looked up): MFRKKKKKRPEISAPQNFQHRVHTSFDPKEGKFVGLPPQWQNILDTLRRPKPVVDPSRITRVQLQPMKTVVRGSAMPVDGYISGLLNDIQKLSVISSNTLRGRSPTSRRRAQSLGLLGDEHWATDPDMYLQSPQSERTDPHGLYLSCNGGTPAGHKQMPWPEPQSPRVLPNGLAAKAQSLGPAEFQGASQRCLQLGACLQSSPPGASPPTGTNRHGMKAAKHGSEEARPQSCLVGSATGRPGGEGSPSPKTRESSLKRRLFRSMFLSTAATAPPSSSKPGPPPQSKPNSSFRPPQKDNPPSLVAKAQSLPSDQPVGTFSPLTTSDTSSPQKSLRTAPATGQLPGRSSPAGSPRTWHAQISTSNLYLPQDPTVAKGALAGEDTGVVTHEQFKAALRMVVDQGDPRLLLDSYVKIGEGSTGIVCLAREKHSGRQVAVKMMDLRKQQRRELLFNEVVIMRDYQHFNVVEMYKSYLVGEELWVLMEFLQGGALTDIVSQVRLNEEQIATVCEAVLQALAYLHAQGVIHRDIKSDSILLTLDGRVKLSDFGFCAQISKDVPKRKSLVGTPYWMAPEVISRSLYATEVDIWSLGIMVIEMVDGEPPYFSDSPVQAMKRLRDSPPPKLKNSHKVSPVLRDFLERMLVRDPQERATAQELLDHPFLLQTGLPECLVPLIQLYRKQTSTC
Chain of Tyrosine-protein kinase ABL2 (Homo sapiens) (P42684 whole entry): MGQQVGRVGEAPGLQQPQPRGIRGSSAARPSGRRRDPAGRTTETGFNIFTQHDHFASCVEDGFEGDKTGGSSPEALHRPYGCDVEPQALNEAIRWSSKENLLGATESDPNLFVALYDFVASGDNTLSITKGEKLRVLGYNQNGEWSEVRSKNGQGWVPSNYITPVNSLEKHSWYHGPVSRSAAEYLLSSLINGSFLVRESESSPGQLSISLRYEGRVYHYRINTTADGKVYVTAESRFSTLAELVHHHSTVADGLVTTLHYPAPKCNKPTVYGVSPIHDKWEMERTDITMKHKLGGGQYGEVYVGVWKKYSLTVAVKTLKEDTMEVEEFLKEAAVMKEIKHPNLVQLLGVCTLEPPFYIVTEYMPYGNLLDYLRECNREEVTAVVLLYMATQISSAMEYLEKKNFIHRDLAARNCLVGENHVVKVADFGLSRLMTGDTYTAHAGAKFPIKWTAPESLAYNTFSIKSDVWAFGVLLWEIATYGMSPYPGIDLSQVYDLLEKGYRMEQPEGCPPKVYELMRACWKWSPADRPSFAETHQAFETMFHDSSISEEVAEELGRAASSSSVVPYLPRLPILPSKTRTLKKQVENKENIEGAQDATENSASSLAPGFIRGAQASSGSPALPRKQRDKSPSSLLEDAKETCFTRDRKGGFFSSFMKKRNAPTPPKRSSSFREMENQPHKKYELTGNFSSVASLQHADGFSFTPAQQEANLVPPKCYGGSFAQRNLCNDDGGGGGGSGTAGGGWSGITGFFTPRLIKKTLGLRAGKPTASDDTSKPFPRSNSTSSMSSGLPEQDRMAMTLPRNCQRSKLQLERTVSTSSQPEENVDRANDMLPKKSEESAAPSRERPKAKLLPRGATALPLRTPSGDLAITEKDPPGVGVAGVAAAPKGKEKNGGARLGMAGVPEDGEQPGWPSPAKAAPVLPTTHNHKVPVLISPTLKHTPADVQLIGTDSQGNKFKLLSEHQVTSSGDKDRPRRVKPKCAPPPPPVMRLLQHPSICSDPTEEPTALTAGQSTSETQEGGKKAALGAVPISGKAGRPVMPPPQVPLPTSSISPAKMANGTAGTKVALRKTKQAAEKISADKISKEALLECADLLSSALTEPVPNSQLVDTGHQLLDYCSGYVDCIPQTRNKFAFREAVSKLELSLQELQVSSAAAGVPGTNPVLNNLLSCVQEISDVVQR

Structure (SMILES) | inhibition [1] [%] | inhibition [2] [%] | inhibition [3] [%] | inhibition [4] [%] | inhibition [5] [%] | inhibition [6] [%] | inhibition [7] [%] | inhibition [8] [%] | inhibition [9] [%] | inhibition [10] [%] | inhibition [11] [%] | inhibition [12] [%] | inhibition [13] [%] | inhibition [14] [%] | inhibition [15] [%] | inhibition [16] [%] | inhibition [17] [%] | inhibition [18] [%] | inhibition [19] [%] | inhibition [20] [%]
N#Cc1c(NC(=O)c2ccc(F)cc2)sc2c1CCCC2 | -6.51 | 0.33 | 1.93 | -0.63 | 0.11 | -1.3 | 2.69 | 1.76 | 2.3 | 1.04 | -0.02 | 0.83 | 1.49 | 1.79 | 4.24 | -0.03 | 1.01 | 3.54 | 2.41 | -1.93
CN1CCC(n2cnc(-c3ccc(F)cc3)c2-c2ccnc(Nc3ccccc3)n2)CC1 | -6.61 | 2.58 | 4.56 | 4.83 | 13.6 | 0.84 | 10.2 | 3.66 | 9.15 | 1.45 | 4.98 | 3.47 | 9.91 | 1.69 | 11 | 1.58 | 2.39 | 3.42 | 10.2 | -2.82
Cc1ccc(O)cc1Nc1ccnc2cc(-c3ccccn3)ccc12 | 4.08 | 93.5 | 96.2 | 94.7 | 97.2 | 93.6 | 97.9 | 94 | 98 | 10.1 | 50.7 | 95.5 | 98.2 | 84.3 | 89.4 | 5.32 | 34.1 | 74.3 | 95.7 | -5.44
Fc1ccc(-c2nn3ncccc3c2-c2ccnc(Nc3ccc4c(c3)OCCO4)n2)cc1 | -1.03 | 10.2 | 40.9 | 25.5 | 69.9 | 38.6 | 81 | 31 | 75.2 | 14.1 | 53.4 | 29.3 | 72.2 | 11.8 | 62.6 | 4.64 | 7.86 | 10.4 | 56.1 | -9.81
COc1ccc2[nH]c3c4[nH]c5ccc(OC)cc5c4c4c(c3c2c1)C(=O)NC4=O | -0.34 | 7.87 | 36.1 | 10.7 | 45.3 | 10.1 | 47.7 | 29.6 | 72.5 | 9.34 | 33.7 | 15.4 | 52.3 | 6.32 | 34 | 13.8 | 58.3 | 3.1 | 12.1 | 11
Clc1ccc(-c2nn3ncccc3c2-c2ccnc(Nc3ccccc3)n2)cc1 | 1.5 | 2.58 | 8.98 | 4.63 | 20.5 | 10.4 | 45.8 | 5.9 | 36.2 | 6.6 | 30.7 | 7.15 | 24.5 | 3.9 | 27.6 | 2.8 | 2.67 | 3.8 | 18.2 | -0.26
COc1cc2c(cc1Nc1nc(Nc3ccsc3C(N)=O)c3cc[nH]c3n1)N(C(=O)CN(C)C)CCC2(C)C | 3.1 | 0.79 | 4.14 | 4.5 | 2.9 | 2.15 | 1.57 | 4.15 | 2.78 | 3.19 | 3.95 | 3.45 | 4.27 | 2.57 | 6.2 | 95.7 | 78.5 | 2.86 | 4.17 | 47.4
Fc1cccc(COc2ccc(Nc3ncnc4sc(-c5ccco5)cc34)cc2Cl)c1 | -3.19 | 3.34 | 3.39 | 3.3 | 5.3 | 0.31 | 1.04 | 3.83 | 2.01 | 1.83 | 2.74 | 3.33 | 3.8 | 4.81 | 8.56 | 3.35 | 4.37 | 4.36 | 7.39 | -6.97
c1ccc(COc2ccc(Nc3ncnc4ccc(-c5ccco5)cc34)cc2)cc1 | 1.25 | -0.69 | 0.29 | 0.16 | 0.64 | 0.39 | 2.41 | 0.54 | 0.07 | 1.64 | 1.49 | 0.09 | 0.37 | 2.97 | 1 | 1.38 | 2.45 | 2.41 | 4.34 | 0.76
COc1cc(N2CCN(C(C)C)CC2)ccc1Nc1nc(Nc2ccc(F)cc2C(N)=O)c2cc[nH]c2n1 | 3.58 | -0.24 | 1.64 | 1.72 | 2.38 | 1.19 | 2.15 | 1.11 | 2.74 | -0.7 | 7.02 | 0.29 | 1.6 | 3.76 | 3.4 | 88.3 | 88.8 | -0.12 | 2.78 | 3.89
CCOc1ccc2c(-c3ccnc(Nc4cccc(C(F)(F)F)c4)n3)cnn2n1 | -3.51 | 2.13 | 4.02 | 2.46 | 4.74 | 0.25 | 1.69 | 2.99 | 3.05 | -0.14 | 2.2 | 2.21 | 3.23 | 3.73 | 7.89 | 2.18 | 3.1 | 2.04 | 8.28 | -3.01
CC(=O)Nc1cccc(C#Cc2cncnc2Nc2ccc(OCc3cccc(F)c3)c(Cl)c2)c1 | -5.42 | -0.36 | 1.79 | 2.77 | 1.25 | 1.83 | 2.92 | 2.53 | 2.16 | 1.92 | 1.79 | 0.83 | 3.28 | 4.43 | 8.55 | 1.96 | 6.45 | 2.39 | 5.22 | 1.64
CCn1c(-c2nonc2N)nc2ccccc21 | -4.14 | 3.43 | 2.16 | 3.5 | 0.21 | 2.29 | -3.04 | 4.29 | 0.56 | 2.3 | 1.53 | 3.97 | 4.13 | 4.4 | 6.01 | 1.5 | 8.1 | 4.04 | 3 | -0.67
N#Cc1c(NC(=O)CN2CCOCC2)sc2c1CCCC2 | -4.27 | 3.47 | 4.25 | 2.48 | 5.61 | 1.25 | 4.91 | 1.82 | 4.61 | 2.58 | 5.24 | 5.91 | 7.6 | 6.98 | 7.71 | 3.56 | 8.62 | 5.84 | 5.84 | -5.02
COc1ccc2c(-c3ccnc(Nc4cccc(OC(F)(F)F)c4)n3)cnn2n1 | 6.82 | 3.39 | 4.4 | 3.04 | 15.7 | 1.37 | 11.9 | 4.44 | 9.67 | 0.99 | 6.33 | 4.09 | 8.45 | 4.8 | 17 | 2.4 | 5.73 | 4.05 | 19.1 | -4.17
O=C(Nc1n[nH]c2cc(-c3ccc(F)cc3)ccc12)C1CC1 | -5.36 | 9.03 | 23.3 | 11.3 | 46.6 | 11.5 | 55.2 | 7.91 | 33.9 | 19.5 | 69.4 | 10.8 | 40.1 | 5.81 | 40.4 | 1.12 | 2.06 | 3.46 | 12.3 | -5.44
CNC(=O)c1cc(-c2ccc(F)cc2)cc(-c2ccc(S(=O)(=O)N3CCCC3)cc2)c1N | -8.22 | 2.54 | 2.4 | 3.29 | 3.32 | 0.22 | 0.79 | 1.67 | 1.16 | 2.5 | 2.16 | 3.15 | 4.16 | 3.12 | 5.19 | 1.91 | 2.88 | 2.17 | 3.71 | -5.35
COC(=O)c1sc(-n2cnc3cc(OC)c(OC)cc32)cc1OCc1ccccc1C(F)(F)F | 0.71 | 6.91 | 22.7 | 5.82 | 18.2 | 4.03 | 16.2 | 6.05 | 18.9 | 2.67 | 4.91 | 6.46 | 21.6 | 3.86 | 12.3 | 3.59 | 12.4 | 3.44 | 5.92 | -8.88
COc1cc2ncn(-c3cc(OCc4ccccc4C(F)(F)F)c(C(=O)N(C)C)s3)c2cc1OC | -4.14 | 1.36 | 9.93 | 2.27 | 16.3 | 1.09 | 14.9 | 2.35 | 13.2 | -0.89 | 1.37 | 1.14 | 17.4 | 2.99 | 18.7 | 0.27 | 0.78 | 4.85 | 11.8 | -0.33
Nc1ncc(-c2cccc(S(N)(=O)=O)c2)c2scc(-c3ccc(F)c(Cl)c3)c12 | -1.87 | 35.4 | 84.7 | 69.4 | 93.5 | 64.2 | 93.9 | 55.3 | 91.4 | 5.83 | 35 | 62.6 | 92.4 | 60.5 | 87.6 | 4.32 | 13.8 | 35.4 | 78.4 | -4.87
Cc1ccc2c(-c3ccnc(Nc4ccccc4)n3)c(-c3ccc(F)cc3)nn2n1 | 5.13 | 3.13 | 15.7 | 7.21 | 36 | 15.1 | 56.4 | 12 | 49.9 | 4.75 | 20.2 | 11.5 | 42.2 | 5.24 | 35.5 | 2.29 | 5.55 | 4.61 | 34.1 | -5.33
CC1=C(C(=O)Nc2cc(Cl)c3[nH]ncc3c2)C(c2ccc(C(F)(F)F)cc2)CC(=O)N1 (stereo not given) | -3.39 | 3.18 | 3.01 | 4.1 | 2.88 | 1.43 | 4.53 | 4.06 | 4.83 | 2.02 | 3.3 | 3.38 | 4.41 | 2.62 | 1.72 | 2.22 | 2.26 | 3.63 | 3.51 | -4.79
CCn1c(-c2nonc2N)nc2cnc(Oc3cccc(NC(=O)c4ccc(N(C)C)cc4)c3)cc21 | -2.65 | 0.6 | 9.02 | 0.27 | 1.9 | -1.02 | 4.81 | 2.14 | 1.78 | 1.38 | 1.03 | 2.77 | 6.27 | 1.77 | 3.99 | 0.57 | 1.96 | 2.48 | 2.42 | -3.9
CCn1cc(-c2ccnc3[nH]ccc23)c(-c2cccc(NC(=O)Nc3ccc(OCc4ccccc4)cc3)c2)n1 | 3.29 | 1.22 | -1.34 | 1.15 | 3.55 | 1.36 | 3.02 | 0.71 | 2.72 | -0.6 | -0.74 | 0.58 | 0.94 | 1.03 | 2.88 | 0.6 | 0.71 | 0.39 | 6.44 | 0.7
[O-][S+]1CCN(Cc2ccc(-c3ccc4ncnc(Nc5ccc(OCc6cccc(F)c6)c(Cl)c5)c4c3)o2)CC1 | -3.68 | 3.89 | 6.86 | 5.46 | 5.91 | 1.58 | 7.69 | 5.02 | 6.64 | 2.49 | 3.02 | 4.31 | 4.49 | 2.52 | 5.75 | 3.34 | 7.82 | 1.01 | 7.14 | -4.66
COc1cccc(-c2c[nH]c3c(N/N=C/c4ccncc4)ncnc23)c1 | -1.79 | 65 | 91.1 | 76.2 | 93.6 | 76.5 | 92.5 | 79.8 | 92.6 | 11.8 | 57.7 | 73 | 93.2 | 57.6 | 81.7 | 0.85 | 1.19 | 41.8 | 78.6 | -2.43
CC(C)(CO)CNC(=O)c1ccc2c(c1)/C(=N/Nc1ccc(S(N)(=O)=O)cc1)C(=O)N2 | 1.5 | -0.35 | 9 | -2.04 | 9.98 | -0.43 | 9.9 | -0.04 | 9.08 | -2 | 8.62 | -0.6 | 12.8 | -2.29 | 10.7 | -0.91 | -1.23 | -1.16 | 3.31 | 1.56
